Laboratory results as given in the supplement of paper PMC6555819.

Columns and labels:
Test in all cases: PBM binding z-score (relative to random genomic background probes); higher = stronger binding; sequences stand for … in GC…GCGATTGACAGCGTAGAATGAAGG
[1] = tested on: RARb homodimer (NR concentration 270 nM)
In short: (§1)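 Scanned fluorescence from custom Agilent 4×180K protein-binding microarrays was regression-normalized. Binding z-scores use random background probes as reference. Ligand-free nuclear receptor dimers were incubated on the arrays for 1 h and detected with antibodies against each partner (one per run).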

[2] = tested on: RARg:RXRa (NR concentration 270 nM, RXRa partner concentration 90 nM)
In short: as §1

[3] = tested on: RARg homodimer (NR concentration 270 nM)
In short: as §1

[4] = tested on: RXRa DBDmut IVT, anti-RXR (DBD mutation: RXRa K156A/R161A, NR concentration 90 nM)
In short: as §1

[5] = tested on: RXRa homodimer (NR concentration 180 nM)
In short: as §1

[6] = tested on: THRa:RXRa (NR concentration 90 nM, RXRa partner concentration 90 nM)
In short: as §1

[7] = tested on: THRa homodimer (NR concentration 90 nM)
In short: as §1

[8] = tested on: VDR homodimer (NR concentration 270 nM)
In short: as §1

Row | Sequence | PBM binding z-score [1] | PBM binding z-score [2] | PBM binding z-score [3] | PBM binding z-score [4] | PBM binding z-score [5] | PBM binding z-score [6] | PBM binding z-score [7] | PBM binding z-score [8]
1 | CCTACTGGGCCATTCAGAGGTCTTTGATCATATG | 0.406 | 0.221 | 0.17 | -0.165 | -0.258 | 0.0585 | -0.237 | -0.313
2 | ATCTCTAGGTAAAGATAGTTCAGAGAATGCAAAT | 0.692 | 0.65 | 0.767 | -0.136 | 0.482 | 0.724 | 0.0734 | 0.51
3 | CCTCGGAGGACAAAAGGAGGTCAGAGCTGCCAGA | 3.07 | 3.24 | 2.75 | 0.256 | 1.82 | 2.5 | 0.878 | 1.23
4 | TATACAGGGTCACAGGCCAGAGTACGAATGTCGA | 3.83 | 5.96 | 5.41 | 2.61 | 6.79 | 3.92 | 1.94 | 2.51
5 | GCTTGTAGATCAAAGTTAAGAAAGACTAAGCTAA | -0.8 | -0.501 | -0.292 | -0.0516 | -0.495 | -0.445 | -1.4 | -0.623
6 | ATCGAAAGGTCCAGGTGAGTATAGAGAAAGGGAA | 0.976 | 0.8 | 0.946 | 0.31 | 0.494 | 0.94 | 0.905 | 0.121
7 | ACAGACAGGTGATGAAGCTAACTCAGGCTATCAT | -0.226 | 0.175 | 0.281 | -0.327 | 0.256 | 0.425 | -0.032 | -0.132
8 | CCGACTGGGACAGAAAGGTTACCATACCATCCGG | 2.12 | 1.37 | 0.963 | -0.641 | 1.61 | 1.19 | -0.195 | -0.17
9 | ACTTACGGGTCCACGAGGTTATAGCACGCGTATA | 1.33 | 1.43 | 0.919 | 3.07 | 1.61 | 2.26 | 1.65 | 3.37
10 | TCTCGGTGGACACGAAGGTCAGAGCTTTCCAGAG | 3.04 | 2.19 | 1.97 | 0.131 | 1.55 | 1.39 | -0.0519 | -0.0711
11 | ACTATTCGTTGACTTAGGGCAACCGATACGACGC | 0.887 | 0.792 | 0.996 | 0.445 | 0.633 | 0.912 | 0.963 | 0.261
12 | CCGACTGGGGGATAAGGTTACCATAAGCCAGCCC | 1.05 | 1.12 | 0.756 | -0.00884 | 1.21 | 2.51 | 2.11 | 0.491
13 | CCTAGCAGGCCAATCTGGGTCACACAAGGCTTGA | 2.53 | 1.61 | 1.82 | 0.0737 | 1.63 | 3.99 | 0.9 | 0.17
14 | CCGAGTAGGTCATGGGGCATTCAGGCAACGGTGA | 3.25 | 4.34 | 4.44 | 0.881 | 3.87 | 2.45 | 0.499 | 0.642
15 | ATACCAAGGTGACCGTGAGGTCGTTGATACTAAC | 2.9 | 3.36 | 1.96 | 0.82 | 2.27 | 3.74 | 3.08 | 2.81
16 | TCTTGTAGATCAAGCTGGTTAAGAAAGCCTGAGT | -0.589 | -0.384 | -0.528 | 0.614 | -0.39 | -0.367 | -0.87 | -0.547
17 | TCGAGTAGGTTACCAATGGGGCATTCACCTTTCT | 1.29 | 1.38 | 0.58 | 0.49 | 0.913 | 0.504 | -0.317 | -0.574
18 | ATACCCAGGTGATCGTGAGGTCGTTGATACTAAC | 2 | 1.49 | 0.63 | 0.432 | 1.39 | 3.14 | 2.72 | 2.52
19 | TCTCGGAGGACACGAAGGTCAGAGATTTCCAGAG | 3.84 | 3.05 | 4.12 | 0.78 | 1.99 | 2.92 | 1.1 | 1.7
20 | CAAACTAGGTCAAGAGGCCAAAGTCCGCTTCCCG | 3.79 | 4.65 | 4.83 | 1.85 | 2.98 | 2.75 | 0.986 | 1.03
21 | CGAACGAGGGCATGAGGTGATAGCAAATGCCGAT | 1.11 | 1.88 | 1.83 | 1.56 | 1.32 | 2.26 | 0.557 | 0.945
22 | CCGACTGGGGCAGCAAGGTTACCATACCATCCGG | 1.52 | 0.772 | 0.82 | -0.746 | 0.706 | 1.21 | 0.373 | 0.0128
23 | ACTACCAGGCCAAGTTTGGGTCACTCAAACAAAG | 2.49 | 2.52 | 1.72 | 0.137 | 0.944 | 2.86 | 1.72 | 0.598
24 | AGTCAAAGTTCAGGACGAGGTTACGTAAAGCACG | 3.96 | 5.81 | 5.25 | 3.2 | 4.19 | 3.92 | 1.81 | 3.15
25 | CAAACTAGGTAAAAGGTCAAAGTCGAGCCAACCA | 4.69 | 6.32 | 5.16 | 1.67 | 7.54 | 4.01 | 1.07 | 2.02
26 | CCTCGGAGGACAGATGGTCAGAGCTGTCCGCTTT | 0.0769 | 0.0731 | 0.421 | -0.0448 | -0.625 | -0.175 | -0.332 | -0.436
27 | GCTAGTTGGTCAGTAAAAGGACACACACCGGTCG | 2.31 | 1.15 | 1.73 | -0.384 | 0.00337 | 0.856 | 0.41 | 0.256
28 | TCATATAGGTAAATGCTACGTGAAAGTCCGATCT | -0.0537 | 0.346 | 0.292 | 1.58 | 0.839 | -0.0231 | 0.0102 | 0.41
